Source: the supplement of paper PMC4022240
± gives the standard deviation.

T1: HaloTag-ATRX ADD domain (163-292)
T1 chain: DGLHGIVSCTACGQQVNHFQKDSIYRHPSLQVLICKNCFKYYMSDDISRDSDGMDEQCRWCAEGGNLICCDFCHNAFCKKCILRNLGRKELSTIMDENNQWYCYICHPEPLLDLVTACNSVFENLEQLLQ


Target: T1, HaloTag-ATRX ADD domain (163-292)
Test: peptide microarray binding signal (635 nm), min-max normalized on array (fraction of array maximum); higher = stronger binding
Settings: peptide region: Unmod H1 variant; binder concentration: 50 nM
How it was run: (§1)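 Triplicate spots of histone 13-mer peptide–cellulose conjugates with a Cy3 tracer were printed on nitrocellulose and probed for 1 h at 4°C with biotin-labelled HaloTag reader fusions (10 nM to 1 μM) plus streptavidin-Alexa Fluor 647 or rabbit histone antibodies (1:10,000 to 1:2,000) plus anti-rabbit Alexa 647. An Axon GenePix 4000B read the 635 nm channel. Binding signal is the spot-triplicate mean intensity after min-max scaling within each library.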

Binder	peptide microarray binding signal
SHYKVGENADSQI [Unmod H1 variant S H Y K V G E N A D S Q I]	0.00937 ± 0.00014
TPKKASKPKKAAS [Unmod H1 variant T P K K A S K P K K A A S]	0.0118 ± 0.00065
TENSTSAPAAKPK [Unmod H1 variant T E N S T S A P A A K P K]	0.0132 ± 0.00019
SETVPPAPAASAA [Unmod H1 variant S E T V P P A P A A S A A]	0.0132 ± 0.00014
AKKKLAATPKKAK [Unmod H1 variant A K K K L A A T P K K A K]	0.01188 ± 3e-05
KKAKKPKTVKAKP [Unmod H1 variant K K A K K P K T V K A K P]	0.0134 ± 0.00092
PKKAPVKPKAKSS [Unmod H1 variant P K K A P V K P K A K S S]	0.0131 ± 0.00065
SDMIVAAIQAEKN [Unmod H1 variant S D M I V A A I Q A E K N]	0.0102 ± 0.00022
PKKSVAFKKTKKE [Unmod H1 variant P K K S V A F K K T K K E]	0.0103 ± 0.00015
KAKPVKASKPKKA [Unmod H1 variant K A K P V K A S K P K K A]	0.01229 ± 0.00011

Same assay, conditions: peptide region: Unmod H1 variant; binder concentration: 500 nM

Binder	peptide microarray binding signal
SHYKVGENADSQI [Unmod H1 variant S H Y K V G E N A D S Q I]	0.00671 ± 0.00048
TPKKASKPKKAAS [Unmod H1 variant T P K K A S K P K K A A S]	0.00967 ± 0.00036
TENSTSAPAAKPK [Unmod H1 variant T E N S T S A P A A K P K]	0.0173 ± 0.002
SETVPPAPAASAA [Unmod H1 variant S E T V P P A P A A S A A]	0.00691 ± 0.00014
AKKKLAATPKKAK [Unmod H1 variant A K K K L A A T P K K A K]	0.0112 ± 0.00064
KKAKKPKTVKAKP [Unmod H1 variant K K A K K P K T V K A K P]	0.00981 ± 0.00033
PKKAPVKPKAKSS [Unmod H1 variant P K K A P V K P K A K S S]	0.0107 ± 0.00047
SDMIVAAIQAEKN [Unmod H1 variant S D M I V A A I Q A E K N]	0.00514 ± 0.00038
PKKSVAFKKTKKE [Unmod H1 variant P K K S V A F K K T K K E]	0.00867 ± 0.00023
KAKPVKASKPKKA [Unmod H1 variant K A K P V K A S K P K K A]	0.00971 ± 0.00061

target: HaloTag-ING2 PHD (mouse Ing2 200-280); test: as above; settings: peptide region: Unmod H1 variant; binder concentration: 10 nM
How it was run: as §1

Binder	peptide microarray binding signal
SHYKVGENADSQI [Unmod H1 variant S H Y K V G E N A D S Q I]	0.00197 ± 2.3e-05
TPKKASKPKKAAS [Unmod H1 variant T P K K A S K P K K A A S]	0.00167 ± 1.7e-05
TENSTSAPAAKPK [Unmod H1 variant T E N S T S A P A A K P K]	0.005132 ± 2.5e-05
SETVPPAPAASAA [Unmod H1 variant S E T V P P A P A A S A A]	0.00448 ± 6.1e-05
AKKKLAATPKKAK [Unmod H1 variant A K K K L A A T P K K A K]	0.00203 ± 2.1e-05
KKAKKPKTVKAKP [Unmod H1 variant K K A K K P K T V K A K P]	0.00215 ± 4.5e-05
PKKAPVKPKAKSS [Unmod H1 variant P K K A P V K P K A K S S]	0.00245 ± 0.0001
SDMIVAAIQAEKN [Unmod H1 variant S D M I V A A I Q A E K N]	0.00555 ± 0.00034
PKKSVAFKKTKKE [Unmod H1 variant P K K S V A F K K T K K E]	0.00203 ± 5.4e-05
KAKPVKASKPKKA [Unmod H1 variant K A K P V K A S K P K K A]	0.00292 ± 7.4e-05

same assay, conditions: peptide region: Unmod H1 variant; binder concentration: 100 nM

Binder	peptide microarray binding signal
SHYKVGENADSQI [Unmod H1 variant S H Y K V G E N A D S Q I]	0.00298 ± 0.00012
TPKKASKPKKAAS [Unmod H1 variant T P K K A S K P K K A A S]	0.00489 ± 0.00044
TENSTSAPAAKPK [Unmod H1 variant T E N S T S A P A A K P K]	0.00694 ± 0.00038
SETVPPAPAASAA [Unmod H1 variant S E T V P P A P A A S A A]	0.00446 ± 0.00013
AKKKLAATPKKAK [Unmod H1 variant A K K K L A A T P K K A K]	0.00397 ± 0.00028
KKAKKPKTVKAKP [Unmod H1 variant K K A K K P K T V K A K P]	0.00645 ± 0.00057
PKKAPVKPKAKSS [Unmod H1 variant P K K A P V K P K A K S S]	0.00496 ± 0.0015
SDMIVAAIQAEKN [Unmod H1 variant S D M I V A A I Q A E K N]	0.00326 ± 5.1e-05
PKKSVAFKKTKKE [Unmod H1 variant P K K S V A F K K T K K E]	0.00298 ± 7.3e-05
KAKPVKASKPKKA [Unmod H1 variant K A K P V K A S K P K K A]	0.00574 ± 0.00036

target: anti-H3K4me3 antibody ab8580; test: as above; settings: peptide region: Unmod H1 variant; binder concentration: 1:2,000 dilution
How it was run: as §1

Binder	peptide microarray binding signal
SHYKVGENADSQI [Unmod H1 variant S H Y K V G E N A D S Q I]	0.000227 ± 4.2e-06
TPKKASKPKKAAS [Unmod H1 variant T P K K A S K P K K A A S]	0.000698 ± 3.6e-05
TENSTSAPAAKPK [Unmod H1 variant T E N S T S A P A A K P K]	0.000906 ± 4.9e-05
SETVPPAPAASAA [Unmod H1 variant S E T V P P A P A A S A A]	0.00151 ± 2.3e-05
AKKKLAATPKKAK [Unmod H1 variant A K K K L A A T P K K A K]	0.000415 ± 8.4e-06
KKAKKPKTVKAKP [Unmod H1 variant K K A K K P K T V K A K P]	0.000642 ± 1.6e-05
PKKAPVKPKAKSS [Unmod H1 variant P K K A P V K P K A K S S]	0.00034 ± 2.1e-05
SDMIVAAIQAEKN [Unmod H1 variant S D M I V A A I Q A E K N]	0.00111 ± 2.4e-05
PKKSVAFKKTKKE [Unmod H1 variant P K K S V A F K K T K K E]	0.000321 ± 6.7e-06
KAKPVKASKPKKA [Unmod H1 variant K A K P V K A S K P K K A]	0.00051 ± 8.6e-06

same assay, conditions: peptide region: Unmod H1 variant; binder concentration: 1:10,000 dilution

Binder	peptide microarray binding signal
SHYKVGENADSQI [Unmod H1 variant S H Y K V G E N A D S Q I]	0.000571
TPKKASKPKKAAS [Unmod H1 variant T P K K A S K P K K A A S]	0.000571
TENSTSAPAAKPK [Unmod H1 variant T E N S T S A P A A K P K]	0.00188 ± 3.5e-05
SETVPPAPAASAA [Unmod H1 variant S E T V P P A P A A S A A]	0.00223 ± 4e-05
AKKKLAATPKKAK [Unmod H1 variant A K K K L A A T P K K A K]	0.000799 ± 2.2e-05
KKAKKPKTVKAKP [Unmod H1 variant K K A K K P K T V K A K P]	0.000628 ± 6.7e-06
PKKAPVKPKAKSS [Unmod H1 variant P K K A P V K P K A K S S]	0.000685 ± 7.2e-06
SDMIVAAIQAEKN [Unmod H1 variant S D M I V A A I Q A E K N]	0.00126 ± 4.3e-05
PKKSVAFKKTKKE [Unmod H1 variant P K K S V A F K K T K K E]	0.000628 ± 6.7e-06
KAKPVKASKPKKA [Unmod H1 variant K A K P V K A S K P K K A]	0.000685 ± 7.2e-06

target: anti-H3K9me3 antibody ab8898; test: as above; settings: peptide region: Unmod H1 variant; binder concentration: 1:2,000 dilution
How it was run: as §1

Binder	peptide microarray binding signal
SHYKVGENADSQI [Unmod H1 variant S H Y K V G E N A D S Q I]	0.000181
TPKKASKPKKAAS [Unmod H1 variant T P K K A S K P K K A A S]	0.000181
TENSTSAPAAKPK [Unmod H1 variant T E N S T S A P A A K P K]	0.00136 ± 1.7e-05
SETVPPAPAASAA [Unmod H1 variant S E T V P P A P A A S A A]	0.000891 ± 7.7e-05
AKKKLAATPKKAK [Unmod H1 variant A K K K L A A T P K K A K]	0.000272
KKAKKPKTVKAKP [Unmod H1 variant K K A K K P K T V K A K P]	0.000151 ± 1.6e-06
PKKAPVKPKAKSS [Unmod H1 variant P K K A P V K P K A K S S]	0.000362 ± 1.9e-05
SDMIVAAIQAEKN [Unmod H1 variant S D M I V A A I Q A E K N]	0.000559 ± 2.9e-05
PKKSVAFKKTKKE [Unmod H1 variant P K K S V A F K K T K K E]	0.000423 ± 4.2e-05
KAKPVKASKPKKA [Unmod H1 variant K A K P V K A S K P K K A]	0.000196 ± 2.1e-06

same assay, conditions: peptide region: Unmod H1 variant; binder concentration: 1:10,000 dilution

Binder	peptide microarray binding signal
SHYKVGENADSQI [Unmod H1 variant S H Y K V G E N A D S Q I]	0.000404 ± 4.4e-06
TPKKASKPKKAAS [Unmod H1 variant T P K K A S K P K K A A S]	0.000519 ± 5.6e-06
TENSTSAPAAKPK [Unmod H1 variant T E N S T S A P A A K P K]	0.0015 ± 2.5e-05
SETVPPAPAASAA [Unmod H1 variant S E T V P P A P A A S A A]	0.00115 ± 2e-05
AKKKLAATPKKAK [Unmod H1 variant A K K K L A A T P K K A K]	0.00098 ± 4.6e-05
KKAKKPKTVKAKP [Unmod H1 variant K K A K K P K T V K A K P]	0.000634 ± 1.2e-05
PKKAPVKPKAKSS [Unmod H1 variant P K K A P V K P K A K S S]	0.000865 ± 2.4e-05
SDMIVAAIQAEKN [Unmod H1 variant S D M I V A A I Q A E K N]	0.00104 ± 2.1e-05
PKKSVAFKKTKKE [Unmod H1 variant P K K S V A F K K T K K E]	0.000519 ± 5.6e-06
KAKPVKASKPKKA [Unmod H1 variant K A K P V K A S K P K K A]	0.000692 ± 7.3e-06
